Source: PMC7862700, “An all-to-all approach to the identification of sequence-specific readers for epigenetic DNA modifications on cytosine”

Key:
Test in all cases: DAPPL (digital affinity profiling via proximity ligation, sequencing); 10 mM Tris-HCl pH 7.5, 50 mM NaCl, 1 mM DTT, 4% glycerol, room temperature, 30 min; GST-TFs on glutathione beads, 16-mer random dsDNA library, 0.1% formaldehyde crosslink after washing; high values mean tight binding
FEV = molecular target: T1, FEV (Homo sapiens, UniProt Q99581 1-238); conditions: protein: recombinant; tags: N-terminal GST; dsDNA, one strand shown
T1 sequence: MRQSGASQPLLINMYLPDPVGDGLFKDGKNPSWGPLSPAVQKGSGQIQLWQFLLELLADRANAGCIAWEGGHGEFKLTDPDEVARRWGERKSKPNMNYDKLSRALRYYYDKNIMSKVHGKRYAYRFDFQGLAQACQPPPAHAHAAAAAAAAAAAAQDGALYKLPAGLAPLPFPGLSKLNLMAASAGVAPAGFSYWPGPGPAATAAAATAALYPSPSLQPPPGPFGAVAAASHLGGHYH
Outline: (§1)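 Beads coated with glutathione captured GST-fused human transcription factors that had been expressed in yeast, and the factors were then given DNA barcodes and pooled with a tag-only sample. The pools were incubated with 200 nmole of a random double-stranded 16-mer DNA library in Tris/NaCl/DTT/glycerol buffer for 30 min at room temperature, washed, crosslinked with 0.1% formaldehyde and proximity-ligated with BsaI/T4 ligase at 37 °C for 1 h. PCR amplification and Illumina NextSeq500 sequencing came last. Binding signal is each hexamer's read frequency for a factor divided by its frequency for the tag-only sample.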

ETV5 = ETV5 (Homo sapiens, UniProt P41161 1-510); conditions: protein: recombinant; tags: N-terminal GST; dsDNA, one strand shown
Outline: as §1

HSF1 = HSF1 (Homo sapiens, UniProt Q00613 1-529); conditions: protein: recombinant; tags: N-terminal GST; chain copies: 3; dsDNA, one strand shown
Outline: as §1

SPIC = molecular target: T2, SPIC (Homo sapiens, UniProt Q8N5J4 1-248); conditions: protein: recombinant; tags: N-terminal GST; dsDNA, one strand shown
T2 sequence: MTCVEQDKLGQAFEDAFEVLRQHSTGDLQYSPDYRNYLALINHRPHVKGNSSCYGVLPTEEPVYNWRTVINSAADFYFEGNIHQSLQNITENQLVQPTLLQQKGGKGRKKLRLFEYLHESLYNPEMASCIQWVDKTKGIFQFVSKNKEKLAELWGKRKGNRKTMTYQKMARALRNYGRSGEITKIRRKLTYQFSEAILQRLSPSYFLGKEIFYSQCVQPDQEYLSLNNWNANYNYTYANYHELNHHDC
Outline: as §1

ELF4 = ELF4 (Homo sapiens, UniProt Q99607 1-663); conditions: protein: recombinant; tags: N-terminal GST; dsDNA, one strand shown
Outline: as §1

ELK4 = molecular target: T3, ELK4 (Homo sapiens, UniProt P28324-2 1-405); conditions: protein: recombinant; tags: N-terminal GST; dsDNA, one strand shown
T3 sequence: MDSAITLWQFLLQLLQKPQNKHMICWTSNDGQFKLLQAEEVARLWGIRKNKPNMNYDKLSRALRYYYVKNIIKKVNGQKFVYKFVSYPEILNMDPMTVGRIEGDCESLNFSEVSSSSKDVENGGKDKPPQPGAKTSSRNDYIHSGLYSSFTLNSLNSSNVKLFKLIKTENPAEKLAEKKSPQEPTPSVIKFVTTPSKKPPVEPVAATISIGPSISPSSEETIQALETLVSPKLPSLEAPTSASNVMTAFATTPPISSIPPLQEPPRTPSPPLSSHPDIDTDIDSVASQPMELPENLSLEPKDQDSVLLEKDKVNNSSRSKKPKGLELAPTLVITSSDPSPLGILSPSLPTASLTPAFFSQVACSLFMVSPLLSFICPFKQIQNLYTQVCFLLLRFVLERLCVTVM
Outline: as §1

ETV2 = molecular target: T4, ETV2 (Homo sapiens, UniProt O00321 1-342); conditions: protein: recombinant; tags: N-terminal GST; dsDNA, one strand shown
T4 sequence: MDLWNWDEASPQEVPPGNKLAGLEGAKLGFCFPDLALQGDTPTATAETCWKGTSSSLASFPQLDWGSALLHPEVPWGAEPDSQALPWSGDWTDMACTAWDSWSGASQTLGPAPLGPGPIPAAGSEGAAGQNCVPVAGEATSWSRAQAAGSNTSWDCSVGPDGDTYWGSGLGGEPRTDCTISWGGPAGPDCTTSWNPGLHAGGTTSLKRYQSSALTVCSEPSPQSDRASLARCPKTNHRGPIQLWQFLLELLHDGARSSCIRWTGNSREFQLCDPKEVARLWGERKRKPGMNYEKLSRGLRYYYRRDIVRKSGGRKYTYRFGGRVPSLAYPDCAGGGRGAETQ
Outline: as §1

ELF3 = molecular target: T5, ELF3 (Homo sapiens, UniProt P78545 1-371); conditions: protein: recombinant; tags: N-terminal GST; dsDNA, one strand shown
T5 sequence: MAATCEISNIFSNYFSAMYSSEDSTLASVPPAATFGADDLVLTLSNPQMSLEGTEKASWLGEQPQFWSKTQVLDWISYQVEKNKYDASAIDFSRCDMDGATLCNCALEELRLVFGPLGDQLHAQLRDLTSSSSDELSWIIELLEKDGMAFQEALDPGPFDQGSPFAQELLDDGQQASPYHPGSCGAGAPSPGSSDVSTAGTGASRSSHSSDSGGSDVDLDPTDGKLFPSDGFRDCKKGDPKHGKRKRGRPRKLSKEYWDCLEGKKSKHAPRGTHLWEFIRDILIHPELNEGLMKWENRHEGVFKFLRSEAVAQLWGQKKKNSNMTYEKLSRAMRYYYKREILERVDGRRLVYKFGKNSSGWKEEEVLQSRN
Outline: as §1

CRX = CRX (Homo sapiens, UniProt O43186 1-299); conditions: protein: recombinant; tags: N-terminal GST; dsDNA, one strand shown
Outline: as §1

ETV1 = ETV1 (Homo sapiens, UniProt P50549 1-477); conditions: protein: recombinant; tags: N-terminal GST; dsDNA, one strand shown
Outline: as §1

Chain of CRX (O43186 whole entry): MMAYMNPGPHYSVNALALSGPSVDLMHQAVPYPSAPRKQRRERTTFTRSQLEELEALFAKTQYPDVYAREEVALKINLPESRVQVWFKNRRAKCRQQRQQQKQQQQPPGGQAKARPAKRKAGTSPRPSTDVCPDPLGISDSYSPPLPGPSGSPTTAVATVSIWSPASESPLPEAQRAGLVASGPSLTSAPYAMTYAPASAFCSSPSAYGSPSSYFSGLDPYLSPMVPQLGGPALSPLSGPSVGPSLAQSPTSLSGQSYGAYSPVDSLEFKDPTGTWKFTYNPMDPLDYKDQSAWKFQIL
Chain of ETV5 (P41161 whole entry): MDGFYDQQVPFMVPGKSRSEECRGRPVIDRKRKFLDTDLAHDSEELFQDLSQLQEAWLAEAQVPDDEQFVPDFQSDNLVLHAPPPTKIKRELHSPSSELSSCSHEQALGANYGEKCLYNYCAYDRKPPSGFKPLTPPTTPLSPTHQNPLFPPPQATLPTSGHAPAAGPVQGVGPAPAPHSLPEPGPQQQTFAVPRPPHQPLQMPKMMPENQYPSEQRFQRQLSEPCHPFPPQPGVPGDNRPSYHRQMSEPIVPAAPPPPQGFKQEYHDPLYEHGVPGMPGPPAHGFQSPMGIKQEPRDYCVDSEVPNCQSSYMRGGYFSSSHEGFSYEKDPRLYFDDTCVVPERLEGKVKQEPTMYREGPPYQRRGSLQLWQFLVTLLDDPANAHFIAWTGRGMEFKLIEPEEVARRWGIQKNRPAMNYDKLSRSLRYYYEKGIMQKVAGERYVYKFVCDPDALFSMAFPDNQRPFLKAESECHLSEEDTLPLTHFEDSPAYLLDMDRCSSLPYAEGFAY
Chain of ELF4 (Q99607 whole entry): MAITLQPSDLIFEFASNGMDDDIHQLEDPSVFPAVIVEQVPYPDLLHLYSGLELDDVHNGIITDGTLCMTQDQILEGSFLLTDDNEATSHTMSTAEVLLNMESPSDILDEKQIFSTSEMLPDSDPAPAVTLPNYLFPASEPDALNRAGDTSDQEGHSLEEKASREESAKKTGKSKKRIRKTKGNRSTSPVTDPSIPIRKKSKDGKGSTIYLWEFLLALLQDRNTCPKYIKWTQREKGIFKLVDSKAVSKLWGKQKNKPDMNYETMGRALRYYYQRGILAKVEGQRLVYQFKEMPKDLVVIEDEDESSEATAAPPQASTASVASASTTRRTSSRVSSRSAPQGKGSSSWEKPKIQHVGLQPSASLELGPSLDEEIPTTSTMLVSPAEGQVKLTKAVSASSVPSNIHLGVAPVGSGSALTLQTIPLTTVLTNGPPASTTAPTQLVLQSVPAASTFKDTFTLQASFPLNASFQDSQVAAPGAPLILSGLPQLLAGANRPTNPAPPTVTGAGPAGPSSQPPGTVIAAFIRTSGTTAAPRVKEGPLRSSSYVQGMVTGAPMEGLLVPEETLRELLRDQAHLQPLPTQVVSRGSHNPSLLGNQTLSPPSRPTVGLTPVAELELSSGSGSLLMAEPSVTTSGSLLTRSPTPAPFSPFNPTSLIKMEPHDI
Chain of HSF1 (Q00613 whole entry): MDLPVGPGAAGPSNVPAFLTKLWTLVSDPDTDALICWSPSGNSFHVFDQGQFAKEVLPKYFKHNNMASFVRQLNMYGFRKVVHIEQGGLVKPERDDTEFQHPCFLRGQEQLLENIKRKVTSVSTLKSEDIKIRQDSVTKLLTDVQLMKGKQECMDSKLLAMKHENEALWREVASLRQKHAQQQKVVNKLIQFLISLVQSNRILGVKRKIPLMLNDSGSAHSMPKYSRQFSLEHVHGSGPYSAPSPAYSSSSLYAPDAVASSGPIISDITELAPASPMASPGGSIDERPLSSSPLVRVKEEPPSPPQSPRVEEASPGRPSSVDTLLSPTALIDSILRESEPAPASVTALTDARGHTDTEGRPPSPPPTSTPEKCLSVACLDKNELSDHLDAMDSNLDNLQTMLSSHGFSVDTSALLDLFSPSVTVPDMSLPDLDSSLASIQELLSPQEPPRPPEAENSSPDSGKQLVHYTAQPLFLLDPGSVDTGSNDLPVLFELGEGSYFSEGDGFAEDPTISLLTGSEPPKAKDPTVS
Chain of ETV1 (P50549 whole entry): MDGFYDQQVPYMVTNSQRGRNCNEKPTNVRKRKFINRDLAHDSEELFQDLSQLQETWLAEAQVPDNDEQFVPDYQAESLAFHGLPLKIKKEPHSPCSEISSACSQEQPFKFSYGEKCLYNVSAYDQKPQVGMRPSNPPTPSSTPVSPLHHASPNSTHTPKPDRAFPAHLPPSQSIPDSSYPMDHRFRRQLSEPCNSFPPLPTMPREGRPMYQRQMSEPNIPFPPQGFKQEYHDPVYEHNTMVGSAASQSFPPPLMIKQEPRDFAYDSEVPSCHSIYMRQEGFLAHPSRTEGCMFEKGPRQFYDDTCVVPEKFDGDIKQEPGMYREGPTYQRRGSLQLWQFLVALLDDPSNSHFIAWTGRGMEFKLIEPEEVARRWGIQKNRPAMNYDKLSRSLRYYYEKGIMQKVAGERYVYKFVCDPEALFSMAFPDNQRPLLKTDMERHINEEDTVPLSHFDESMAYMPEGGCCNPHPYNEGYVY

Which binding signal (FEV) does the source give for CTAGGT here?
Its binding signal is 1.07 fold enrichment (6-mer frequency, TF over GST control).

And the binding signal (ETV5)?
The binding signal was 1.18 fold enrichment (6-mer frequency, TF over GST control).

And the binding signal (HSF1)?
Its binding signal is 1.19 fold enrichment (6-mer frequency, TF over GST control).

And the binding signal (SPIC)?
Its binding signal is 1.26 fold enrichment (6-mer frequency, TF over GST control).

What about the binding signal (ELF4) of the same sequence?
Its binding signal is 1.12 fold enrichment (6-mer frequency, TF over GST control).

What about the binding signal (ELK4) of the same sequence?
The binding signal was 1.18 fold enrichment (6-mer frequency, TF over GST control).

What about the binding signal (ETV2) of the same sequence?
The binding signal was 1.07 fold enrichment (6-mer frequency, TF over GST control).

And the binding signal (ELF3)?
Its binding signal is 1.18 fold enrichment (6-mer frequency, TF over GST control).

What about the binding signal (CRX) of the same sequence?
The binding signal was 1.05 fold enrichment (6-mer frequency, TF over GST control).

What about the binding signal (ETV1) of the same sequence?
The binding signal was 1.1 fold enrichment (6-mer frequency, TF over GST control).
